# Results taken from the supplement of paper PMC10338343.
# ± gives the standard deviation.
# Columns and labels:
# [1] = tested on: MILI (PIWIL2) piRISC loaded with piRNA #1 (26 nt); test: pre-steady-state target cleavage rate (min^-1); guide: piRNA #1 5'p-UGAGGUAGUAGGUUGUAUAGUAUCCA; higher = faster piRNA-guided slicing of the target; conditions: auxiliary factor: 500 nM mouse GTSF1;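 also: 1 nM active piRISC with 0.1 nM target library at 33 °C single turnover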
# In short: (§1)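 The pre-steady-state cleavage rate was calculated from a burst-and-steady-state fit. Data came from Cleave-'n-Seq, in which […] transcribed, DNA-blocked target RNA library was mixed with 1 nM active affinity-purified piRISC carrying one synthetic guide, with or without 500 nM GTSF1 partner protein, in HEPES–potassium acetate buffer at 33 °C for 0–8 or 0–960 min. Uncleaved targets were sequenced and normalised to depth and to weakly complementary targets, three trials were pooled, and k3 was capped at 0.0001 min^-1.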
# [2] = tested on: EfPiwi piRISC loaded with piRNA #1 (26 nt); test: pre-steady-state target cleavage rate (min^-1); auxiliary factor: 500 nM Ephydatia muelleri Gtsf1; guide: piRNA #1 5'p-UGAGGUAGUAGGUUGUAUAGUAUCCA; MIWI and MILI are mouse PIWI proteins and EfPiwi is from a freshwater sponge; tags in brackets are library labels; higher = faster piRNA-guided slicing of the target
# In short: as §1
Sequence,pre-steady-state target cleavage rate [1],pre-steady-state target cleavage rate [2]
GGAGACGAUUCUAUACAACCUACUACCUGA,0.167 ± 0.021,0.00463 ± 0.0026
GGAGACCUAUCUAUACAACCUACUACCUCA [g2:g20:cont:t1A],0.11 ± 0.018,0.0119 ± 0.0046
GGAGACCAAACUAUACUACCUACUACCUCA,0.119 ± 0.022,0.00362 ± 0.0032
GGAGACCUAUCUAUACAACCUACUACCUCC [g2:g20:cont:t1C],0.106 ± 0.011,0.0049 ± 0.0034
GGAGACCUAUCUAUACAACCUACUACCCCA,0.123 ± 0.02,0.00444 ± 0.0032
GGAGUGGAUACUAUACUACCUACUACCACA,0.143 ± 0.013,0.0024 ± 0.0017
GGAGACGAUACUAUACUACCUACUACGUCA,0.138 ± 0.019,0.00262 ± 0.0017
GGAGUCGAUACUAAACAACCUACUACCUCA,0.183 ± 0.015,0.00865 ± 0.0048
GGAGAGGAUACUAUUCAACCUACUACCUCA,0.178 ± 0.011,0.012 ± 0.0057
GGAGAGGAUACUAUACAACCUAAUACCUCA,0.0575 ± 0.01,0.00595 ± 0.0025
GGAGUGGAUACUAUACAACCUACUACGUGA,0.0157 ± 0.0044,0.00378 ± 0.0015
GGAGUGGAUACUAUACAACCUACGACCUCA,0.0834 ± 0.0092,0.00416 ± 0.0017
GGAGACGAUACUAUACAUCGUACUACCUCA,0.0496 ± 0.0064,0.00254 ± 0.0012
GGAGACCUAACUAUACAACCUGCUACCUCA,0.0157 ± 0.0084,0.0127 ± 0.005
GGAGAGGAUACUUAUACAACCUACUACCUCA,0.127 ± 0.012,0.112 ± 0.045
GGAGACCUAUCCAUACAACCUACUACCUCA,0.0836 ± 0.016,0.0212 ± 0.01
GGAGACCAUACUAUACAACCUACUUACCUCA,0.175 ± 0.017,0.00697 ± 0.0031
GGAGAGGAUACUAAACAACCUACUACCUCA,0.174 ± 0.012,0.00787 ± 0.0036
GGAGACCUAUCUAUGACAACCUACUACCUCA,0.0545 ± 0.0096,0.00594 ± 0.0037
GGAGAGGAUACUAUAGAAGCUACUACCUCA,0.0647 ± 0.0095,0.00238 ± 0.0021

Sequence,pre-steady-state target cleavage rate [1],pre-steady-state target cleavage rate [2]
GGAGACCUAACUUUACAACCUAGUACCUCA,0.0141 ± 0.0091,0.00417 ± 0.0038
GGAGACCAUACUAUACAACCUUCUACCUGA,0.00324 ± 0.0032,0.00624 ± 0.0044
GGAGACCAUACUAUACAACCUACUAGCACA,0.0527 ± 0.018,0.00447 ± 0.0023
GGAGAGGAUACGUAUACAACCUACUACCUCA,0.0772 ± 0.011,0.0803 ± 0.032
GGAGUGGAUACUAUACAUCCUAGUACCUCA,0.103 ± 0.019,0.00411 ± 0.0015
GGAGUCGAAACUAUACAACCUACUACCUCA,0.18 ± 0.019,0.0604 ± 0.021
GGAGACCUUACUAGACAACCUACUACCUCA,0.155 ± 0.015,0.0104 ± 0.0051
GGAGACGAUACUAUACAACCUACUGACCUCA,0.118 ± 0.015,0.00338 ± 0.0017
GGAGUGGUUACUAAACAACCUACUACCUCA,0.161 ± 0.0092,0.00439 ± 0.0033
GGAGACCUAUGAUAACAACCUACUACGCUCA,0.00466 ± 0.0023,< 0.0001
GGAGUGGAUACUAUACAUCCUACUUCCUCA,0.0127 ± 0.0032,0.00326 ± 0.0017
GGAGUGGAUACUUUACAACCUACUACCUCA,0.174 ± 0.0092,0.00658 ± 0.0035
GGAGUGGAUACUAUACAACCAACAACCUCA,0.00386 ± 0.0015,0.00217 ± 0.0016
GGAGAGGAUACUAUACAACCUACUACCUGA,0.0731 ± 0.011,0.00647 ± 0.0028
GGAGACCUAUCUAUACAACCUACUACCUCU [g2:g20:cont:t1U],0.0927 ± 0.011,0.993 ± 0.45
GGAGACCAUACUAUACUACGUACUACCUCA,0.0334 ± 0.0056,0.00415 ± 0.0028
GGAGUGGAUACUAUACAACCUACAUACCUCA,0.109 ± 0.011,0.00344 ± 0.0016
GGAGACGAUACAUACAACCUACUACCUCA,0.158 ± 0.019,0.00551 ± 0.0028
GGAGAGCAUUCUAUACAACCUACUACCUCA,0.156 ± 0.013,0.0192 ± 0.01
GGAGACCUAGCUAUACAACCUACUACCUCA,0.0862 ± 0.027,0.00604 ± 0.0058

Sequence,pre-steady-state target cleavage rate [1],pre-steady-state target cleavage rate [2]
GGAGACCUAACUUUACAACCUACUACCUCA,0.109 ± 0.025,0.00631 ± 0.0034
GGAGACCAUACUAUACAACCUACUACGAGA,0.0759 ± 0.019,0.00579 ± 0.0027
GGAGUGGAUACUAUACAACCUACUACCUGCA,0.109 ± 0.012,0.00841 ± 0.0028
GGAGUGCUAACUAUACAACCUACUACCUCA,0.128 ± 0.015,0.0117 ± 0.0053
GGAGACCUUACUACUACAACCUACUACCUCA,0.107 ± 0.011,0.00852 ± 0.0036
GGAGAGGAUACUAUACAACGUACUACCUCA,0.0143 ± 0.003,0.0053 ± 0.0021
GGAGACGAUACUAUACAACCAACUACCUGA,0.00533 ± 0.0024,0.00427 ± 0.0022
GGAGACCUAUCAUUACAACCUACUACCUCA,0.0146 ± 0.0049,0.00563 ± 0.0035
GGAGACCUAUGUCAUACAACCUACUACCUCA,0.0265 ± 0.008,0.00679 ± 0.0034
GGAGACGAUACUAUACAACCUACCACCUCA,0.122 ± 0.018,0.00631 ± 0.0033
GGAGACCUAUGAUAACAACCUACUACCUACA,0.0036 ± 0.0024,< 0.0001
GGAGACCUUACUAUACAGCCUACUACCUCA,0.116 ± 0.012,0.068 ± 0.028
GGAGACGAUACAUUACAACCUACUACCUCA,0.173 ± 0.015,0.00848 ± 0.0035
GGAGACGAUACUAUACAACCUACAUACCUCA,0.153 ± 0.016,0.00413 ± 0.0021
GGAGACCUUUCAAUACAACCUACUACCUCA,0.0649 ± 0.017,0.00501 ± 0.0042
GGAGUGAAUACUAUACAACCUACUACCUCA,0.175 ± 0.009,0.102 ± 0.037
GGAGAGGUAACUAUACAACCUACUACCUCA,0.103 ± 0.015,0.00695 ± 0.0039
GGAGACCUAACUCAUACAACCUACUACCUCA,0.0742 ± 0.033,0.0159 ± 0.0089
GGAGUGGAUACUAUACACCUACUACCUCA,0.0342 ± 0.0053,0.157 ± 0.056
